# Source: publication PMC7862700, “An all-to-all approach to the identification of sequence-specific readers for epigenetic DNA modifications on cytosine”
# Biological target: T1, ETS2 (Homo sapiens, UniProt P15036 1-469)
# T1 sequence: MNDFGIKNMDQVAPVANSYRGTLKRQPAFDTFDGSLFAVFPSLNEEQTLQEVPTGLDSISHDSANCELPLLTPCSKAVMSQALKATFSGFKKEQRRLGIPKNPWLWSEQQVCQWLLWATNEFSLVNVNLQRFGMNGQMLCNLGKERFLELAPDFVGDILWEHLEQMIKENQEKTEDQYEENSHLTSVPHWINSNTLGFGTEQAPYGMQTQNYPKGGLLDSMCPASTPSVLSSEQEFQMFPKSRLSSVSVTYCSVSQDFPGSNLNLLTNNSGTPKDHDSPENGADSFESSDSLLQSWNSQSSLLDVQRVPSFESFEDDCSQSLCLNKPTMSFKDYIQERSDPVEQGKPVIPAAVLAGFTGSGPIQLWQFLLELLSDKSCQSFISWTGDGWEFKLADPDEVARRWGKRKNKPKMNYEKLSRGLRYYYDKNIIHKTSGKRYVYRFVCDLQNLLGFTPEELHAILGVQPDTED
# Assay: DAPPL (digital affinity profiling via proximity ligation, sequencing); 10 mM Tris-HCl pH 7.5, 50 mM NaCl, 1 mM DTT, 4% glycerol, room temperature, 30 min; GST-TFs on glutathione beads, 16-mer random dsDNA library, 0.1% formaldehyde crosslink after washing; high values mean tight binding
# Conditions: protein: recombinant; tags: N-terminal GST; dsDNA, one strand shown
# Outline: (§1)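 Beads coated with glutathione captured GST-fused human transcription factors that had been expressed in yeast, and the factors were then given DNA barcodes and pooled with a tag-only sample. The pools were incubated with 200 nmole of a random double-stranded 16-mer DNA library in Tris/NaCl/DTT/glycerol buffer for 30 min at room temperature, washed, crosslinked with 0.1% formaldehyde and proximity-ligated with BsaI/T4 ligase at 37 °C for 1 h. PCR amplification and Illumina NextSeq500 sequencing came last. Binding signal is each hexamer's read frequency for a factor divided by its frequency for the tag-only sample.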
row,Sequence,binding signal
1,CCTTTG,"1.32 fold enrichment (6-mer frequency, TF over GST control)"
2,GTGTTT,"1.19 fold enrichment (6-mer frequency, TF over GST control)"
3,GCCTCA,"1.13 fold enrichment (6-mer frequency, TF over GST control)"
4,TTGCAA,"1.1 fold enrichment (6-mer frequency, TF over GST control)"
5,TGCGAA,"1.1 fold enrichment (6-mer frequency, TF over GST control)"
6,GAAATT,"1.35 fold enrichment (6-mer frequency, TF over GST control)"
7,TAAACA,"1.27 fold enrichment (6-mer frequency, TF over GST control)"
8,GTACAC,"1.18 fold enrichment (6-mer frequency, TF over GST control)"
9,TACATT,"1.19 fold enrichment (6-mer frequency, TF over GST control)"
10,TGGTTC,"1.32 fold enrichment (6-mer frequency, TF over GST control)"
11,CAACAT,"1.17 fold enrichment (6-mer frequency, TF over GST control)"
12,AAGTCA,"1.21 fold enrichment (6-mer frequency, TF over GST control)"
13,TCTCCG,"1.62 fold enrichment (6-mer frequency, TF over GST control)"
14,CTGGGT,"1.09 fold enrichment (6-mer frequency, TF over GST control)"
15,TACAAA,"1.17 fold enrichment (6-mer frequency, TF over GST control)"
16,CAAGCA,"1.25 fold enrichment (6-mer frequency, TF over GST control)"
17,CTTTCT,"1.55 fold enrichment (6-mer frequency, TF over GST control)"
18,ATTAAC,"1.27 fold enrichment (6-mer frequency, TF over GST control)"
19,TTGCGC,"1.16 fold enrichment (6-mer frequency, TF over GST control)"
20,TGATGT,"1.29 fold enrichment (6-mer frequency, TF over GST control)"

# Biological target: T2, SPDEF (Homo sapiens, UniProt O95238 1-335)
# T2 sequence: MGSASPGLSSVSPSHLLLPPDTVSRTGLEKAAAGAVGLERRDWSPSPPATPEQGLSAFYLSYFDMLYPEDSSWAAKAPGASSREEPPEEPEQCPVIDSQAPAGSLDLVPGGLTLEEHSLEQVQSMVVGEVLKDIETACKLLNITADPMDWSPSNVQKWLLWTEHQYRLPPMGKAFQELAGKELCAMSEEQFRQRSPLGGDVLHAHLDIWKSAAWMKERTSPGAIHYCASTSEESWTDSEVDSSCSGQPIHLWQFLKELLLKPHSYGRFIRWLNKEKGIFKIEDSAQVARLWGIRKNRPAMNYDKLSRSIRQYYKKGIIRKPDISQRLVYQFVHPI
# Assay: as above
# Conditions: protein: recombinant; tags: N-terminal GST; dsDNA, one strand shown
# Outline: as §1
row,Sequence,binding signal
1,TATGGT,"1.35 fold enrichment (6-mer frequency, TF over GST control)"
2,TTGACC,"1.52 fold enrichment (6-mer frequency, TF over GST control)"
3,ATGTCC,"2.05 fold enrichment (6-mer frequency, TF over GST control)"
4,AACTTC,"2.21 fold enrichment (6-mer frequency, TF over GST control)"
5,CTAAGC,"1.06 fold enrichment (6-mer frequency, TF over GST control)"
6,ACAACT,"1.43 fold enrichment (6-mer frequency, TF over GST control)"
7,CGACTA,"1.37 fold enrichment (6-mer frequency, TF over GST control)"
8,GACCTG,"1.12 fold enrichment (6-mer frequency, TF over GST control)"
9,GGTACT,"1.31 fold enrichment (6-mer frequency, TF over GST control)"
10,GGGCTT,"1.11 fold enrichment (6-mer frequency, TF over GST control)"
11,ACTGGC,"1.04 fold enrichment (6-mer frequency, TF over GST control)"
12,TCTCAA,"1.23 fold enrichment (6-mer frequency, TF over GST control)"
13,AAAAGA,"1.1 fold enrichment (6-mer frequency, TF over GST control)"
14,CATCCG,"3.63 fold enrichment (6-mer frequency, TF over GST control)"
15,AAGCGC,"1.03 fold enrichment (6-mer frequency, TF over GST control)"
16,AGGAAA,"1.31 fold enrichment (6-mer frequency, TF over GST control)"
17,TGCACG,"1.11 fold enrichment (6-mer frequency, TF over GST control)"
18,GTCTTA,"1.17 fold enrichment (6-mer frequency, TF over GST control)"
19,AAACGG,"1.25 fold enrichment (6-mer frequency, TF over GST control)"
20,CGCTCC,"1.22 fold enrichment (6-mer frequency, TF over GST control)"

row,Sequence,binding signal
1,CCTTTG,"1.22 fold enrichment (6-mer frequency, TF over GST control)"
2,GTGTTT,"1.22 fold enrichment (6-mer frequency, TF over GST control)"
3,GCCTCA,"1.16 fold enrichment (6-mer frequency, TF over GST control)"
4,TTGCAA,"1.25 fold enrichment (6-mer frequency, TF over GST control)"
5,TGCGAA,"1.2 fold enrichment (6-mer frequency, TF over GST control)"
6,GAAATT,"1.25 fold enrichment (6-mer frequency, TF over GST control)"
7,TAAACA,"1.27 fold enrichment (6-mer frequency, TF over GST control)"
8,GTACAC,"1.2 fold enrichment (6-mer frequency, TF over GST control)"
9,TACATT,"1.18 fold enrichment (6-mer frequency, TF over GST control)"
10,TGGTTC,"1.35 fold enrichment (6-mer frequency, TF over GST control)"
11,CAACAT,"1.17 fold enrichment (6-mer frequency, TF over GST control)"
12,AAGTCA,"1.18 fold enrichment (6-mer frequency, TF over GST control)"
13,TCTCCG,"1.65 fold enrichment (6-mer frequency, TF over GST control)"
14,CTGGGT,"1.08 fold enrichment (6-mer frequency, TF over GST control)"
15,TACAAA,"1.14 fold enrichment (6-mer frequency, TF over GST control)"
16,CAAGCA,"1.06 fold enrichment (6-mer frequency, TF over GST control)"
17,CTTTCT,"1.44 fold enrichment (6-mer frequency, TF over GST control)"
18,ATTAAC,"1.26 fold enrichment (6-mer frequency, TF over GST control)"
19,TTGCGC,"1.06 fold enrichment (6-mer frequency, TF over GST control)"
20,TGATGT,"1.26 fold enrichment (6-mer frequency, TF over GST control)"

# Biological target: T3, ETV7 (Homo sapiens, UniProt Q9Y603 1-341)
# T3 sequence: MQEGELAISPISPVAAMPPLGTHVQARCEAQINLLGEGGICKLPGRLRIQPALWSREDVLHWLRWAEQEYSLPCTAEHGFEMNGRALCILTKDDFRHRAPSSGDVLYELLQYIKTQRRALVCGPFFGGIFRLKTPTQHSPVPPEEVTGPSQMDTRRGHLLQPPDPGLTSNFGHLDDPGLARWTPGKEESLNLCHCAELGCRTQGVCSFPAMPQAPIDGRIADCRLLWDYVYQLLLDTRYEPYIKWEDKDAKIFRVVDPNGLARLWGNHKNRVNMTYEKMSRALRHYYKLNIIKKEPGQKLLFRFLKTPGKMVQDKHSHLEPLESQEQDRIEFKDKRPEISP
# Assay: as above
# Conditions: protein: recombinant; tags: N-terminal GST; dsDNA, one strand shown
# Outline: as §1
row,Sequence,binding signal
1,TATGGT,"1.21 fold enrichment (6-mer frequency, TF over GST control)"
2,TTGACC,"1.35 fold enrichment (6-mer frequency, TF over GST control)"
3,ATGTCC,"1.71 fold enrichment (6-mer frequency, TF over GST control)"
4,AACTTC,"2.3 fold enrichment (6-mer frequency, TF over GST control)"
5,CTAAGC,"1.04 fold enrichment (6-mer frequency, TF over GST control)"
6,ACAACT,"1.14 fold enrichment (6-mer frequency, TF over GST control)"
7,CGACTA,"1.31 fold enrichment (6-mer frequency, TF over GST control)"
8,GACCTG,"1.17 fold enrichment (6-mer frequency, TF over GST control)"
9,GGTACT,"1.2 fold enrichment (6-mer frequency, TF over GST control)"
10,GGGCTT,"1.28 fold enrichment (6-mer frequency, TF over GST control)"
11,ACTGGC,"1.21 fold enrichment (6-mer frequency, TF over GST control)"
12,TCTCAA,"1.17 fold enrichment (6-mer frequency, TF over GST control)"
13,AAAAGA,"1.1 fold enrichment (6-mer frequency, TF over GST control)"
14,CATCCG,"1.96 fold enrichment (6-mer frequency, TF over GST control)"
15,AAGCGC,"1.11 fold enrichment (6-mer frequency, TF over GST control)"
16,AGGAAA,"1.46 fold enrichment (6-mer frequency, TF over GST control)"
17,TGCACG,"1.19 fold enrichment (6-mer frequency, TF over GST control)"
18,GTCTTA,"1.21 fold enrichment (6-mer frequency, TF over GST control)"
19,AAACGG,"1.16 fold enrichment (6-mer frequency, TF over GST control)"
20,CGCTCC,"1.18 fold enrichment (6-mer frequency, TF over GST control)"

row,Sequence,binding signal
1,CCTTTG,"1.33 fold enrichment (6-mer frequency, TF over GST control)"
2,GTGTTT,"1.2 fold enrichment (6-mer frequency, TF over GST control)"
3,GCCTCA,"1.24 fold enrichment (6-mer frequency, TF over GST control)"
4,TTGCAA,"1.19 fold enrichment (6-mer frequency, TF over GST control)"
5,TGCGAA,"1.18 fold enrichment (6-mer frequency, TF over GST control)"
6,GAAATT,"1.2 fold enrichment (6-mer frequency, TF over GST control)"
7,TAAACA,"1.24 fold enrichment (6-mer frequency, TF over GST control)"
8,GTACAC,"1.24 fold enrichment (6-mer frequency, TF over GST control)"
9,TACATT,"1.25 fold enrichment (6-mer frequency, TF over GST control)"
10,TGGTTC,"1.48 fold enrichment (6-mer frequency, TF over GST control)"
11,CAACAT,"1.08 fold enrichment (6-mer frequency, TF over GST control)"
12,AAGTCA,"1.24 fold enrichment (6-mer frequency, TF over GST control)"
13,TCTCCG,"1.31 fold enrichment (6-mer frequency, TF over GST control)"
14,CTGGGT,"1.1 fold enrichment (6-mer frequency, TF over GST control)"
15,TACAAA,"1.11 fold enrichment (6-mer frequency, TF over GST control)"
16,CAAGCA,"1.1 fold enrichment (6-mer frequency, TF over GST control)"
17,CTTTCT,"1.46 fold enrichment (6-mer frequency, TF over GST control)"
18,ATTAAC,"1.24 fold enrichment (6-mer frequency, TF over GST control)"
19,TTGCGC,"1.12 fold enrichment (6-mer frequency, TF over GST control)"
20,TGATGT,"1.18 fold enrichment (6-mer frequency, TF over GST control)"
